Test results as given in PubChem BioAssay AID493008 (The Scripps Research Institute Molecular Screening Center, 2010).
In all, about 340,000 compounds went through this assay and about 800 (0.24%) were called active. For the sample, actives were picked, then their nearest neighbours and some compounds at random. Values without a mark were called inactive.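 The calls were made as follows: active = activation above the mean over all tested compounds plus 3 SD (cut at about 30% in these data); inactive = the rest.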

The compounds below were run against Troponin I, cardiac muscle (Homo sapiens) + Troponin T, cardiac muscle (Homo sapiens) + Troponin C, slow skeletal and cardiac muscles (Homo sapiens) (UniProt P19429+P45379+P63316) (assay: calcium sensitizers of cardiac thin filaments – biochemical, IANBD-TnC fluorescence, EC20 calcium, primary screen (AID 493008;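 also: rise in fluorescence read as greater calcium sensitivity of cardiac thin filaments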)). Details: IANBD-labeled TnC RTF fluorescence at EC20 calcium; at 7.2 µM; hits give high values; 0% EC20 calcium, 100% full calcium.

| Structure (SMILES) | activation |
| --- | --- |
| CC1CCN(C(=O)Cn2nnnc2CN2CCOCC2)CC1 | -3.91% |
| CCCCCNC(=O)C1c2ccccc2Oc2ccccc21 | 4.69% |
| O=C(c1c(Cl)nc2sccn12)N1CCCc2ccccc21 | -2.79% |
| CN1CCNC(=O)C1CC(=O)NCCC1=CCCCC1 (centres undefined) | 9.88% |
| C=CCC(C(=O)c1ccccc1)[N+](C)(C)CC=C (centres undefined) | -2.42% |
| CCCCCCc1cc2cc(-c3nnc(-c4ccccc4)o3)c(=O)oc2cc1O | 76.8% (active) |
| COCCNC(=O)c1onc(CSc2cccc(C)c2)c1C(=O)O | 2.19% |
| N#C/C(=C/c1ccc(N2CCOCC2)o1)C(=O)N1CCOCC1 | 64.8% (active) |
| O=C1Nc2ccccc2/C1=C/c1ccnc2ccccc12 | 3.84% |
| O=C(Cn1cnc2ccccc21)Nc1ccccc1-c1ccccc1 | -3.39% |
| CCCc1ccc(OCC(O)CN2CCN(CCO)CC2)cc1 (centres undefined) | -4.14% |
| COc1ccc(-c2onc3ccc(C(C)=O)cc23)cc1 | 42.2% (active) |
| O=C(NCc1ccccc1CN1CCCC1)c1cccc(S(=O)(=O)Nc2ccc(F)cc2)c1 | -1.12% |
| C[C@H](NC(=O)c1ccccc1Cl)C(=O)OCCOc1cccc(Cl)c1 | 1.17% |
| COCCCNC(=O)CNC(=S)N(Cc1cc(OC)c(OC)c(OC)c1)C1CCCC1 | -8.44% |
| C/C(=C/c1ccccc1)C(=O)N1CCN(c2ccccc2)CC1 | 9.01% |
| CC1CN(Cc2ccccc2)C(=S)NC1=O (centres undefined) | -1.27% |
| CC1CCCN(CCCNC(=O)CN2C(=O)COc3ccc(S(=O)(=O)N4CCOCC4)cc32)C1 (centres undefined) | -3.28% |
| CCCCNC(=O)C(C)N(CCN(C)C)C(=O)CCCCCN1C(=O)NC(c2ccc(Cl)cc2)C(C(=O)OCc2ccccc2)=C1C (centres undefined) | -4% |
| COc1ccc(CN(C)C(=S)Nc2ccc(Cl)cc2Cl)cc1 | 5.9% |
| Cc1ccnc(N2CCN(C(=O)CSc3nc4ccccc4nc3N3CCCCC3)CC2)c1 | 0.05% |
| CCOc1ccc(-n2cnnn2)cc1S(=O)(=O)N1CCC(C)CC1C (centres undefined) | -1.75% |
| O=C(NC(=S)N1CCc2ccccc21)c1ccco1 | -3.2% |
| CC(C)(C)c1ccc(/C=C/C(=O)NC2CCS(=O)(=O)C2)cc1 (centres undefined) | 8.91% |
